About 79,000 compounds went through this panel and 15% of them were active in at least one assay; those are over-represented in the sample as a whole. A number with no mark means an inactive call. Active and inactive are the calls of the source. No stated cut-off is given here; in the data, active means growth inhibition above about 70%; inactive means the rest.

Assay [1] can be described thus: NCI Yeast Anticancer Drug Screen. Data for the rad50 strain (AID 155).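 Further: 0% = growth of vehicle-only cultures of the same strain.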 Conditions: S. cerevisiae rad50 strain growth inhibition, active compounds read high. In short, it runs like this:
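Readout: growth inhibition relative to vehicle-treated cultures. Compound exposure was carried out in a genetically defined yeast strain deficient in DNA damage repair.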

A short description of assay [2]: NCI Yeast Anticancer Drug Screen. Data for the mec2-1 strain (AID 157). Conditions: S. cerevisiae mec2-1 strain, active compounds read high. In short, it runs like this:
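Mutant yeast (mec2-1) grown with compound; growth inhibition relative to vehicle control reported.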

Assay [3] in a line: NCI Yeast Anticancer Drug Screen. Data for the sgs1 mgt1 strain (AID 161).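 Further: 0% = growth of cultures given vehicle only.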 Conditions: S. cerevisiae sgs1 mgt1 strain, active compounds read high. A digest of the protocol:
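Growth of a repair-deficient yeast mutant was monitored after compound treatment and expressed as inhibition relative to vehicle-treated cultures.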

Assay [4] can be described thus: NCI Yeast Anticancer Drug Screen. Data for the cln2 rad14 strain (AID 165).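 Further: 0% = growth equal to vehicle treated cultures.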 Conditions: S. cerevisiae cln2 rad14 strain, active compounds read high. In short, it runs like this: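 Readout is yeast growth inhibition versus vehicle-treated controls, using a strain with cln2 and rad14 alterations exposed to compound.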
The nature of assay [5]: NCI Yeast Anticancer Drug Screen. Data for the bub3 strain (AID 167). Particulars: S. cerevisiae bub3 mutant strain, active compounds read high. In short, it runs like this: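 Readout: yeast growth inhibition, expressed relative to vehicle-only wells. The test organism is a mutant strain from a panel with lesions in DNA repair or checkpoint genes.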
Assay [6] can be described thus: NCI Yeast Anticancer Drug Screen. Data for the mlh1 rad18 strain (AID 175). Conditions: S. cerevisiae mlh1 rad18 strain growth inhibition, active compounds read high. In short, it runs like this:
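Genetically defined yeast (DNA repair-deficient) exposed to compounds; growth inhibition determined relative to vehicle.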

The mark [7] stands for this setting: at 5.0 µM (retest, dose inferred, filed as 0.5).
[8] abbreviates: at 50.0 µM (retest, dose inferred, filed as 5.0).

Turning to `O=c1[nH]c2ccccc2c(O)c1/C=N/C(=S)NCCc1ccccc1`, the growth inhibition was 26% in assay [1] (setting [7]); 28% in assay [1] (setting [8]); -41.5% in assay [1] (at 50.0 µM); 25% in assay [2] (setting [7]); 22% in assay [2] (setting [8]); -21.8% in assay [2] (at 50.0 µM). Moreover, the growth inhibition in assay [3] (setting [7]) is 28%; in assay [3] (setting [8]), 29%; in assay [3] (at 50.0 µM) it was 5.4%; in assay [4] (setting [7]) it was 21%; in assay [4] (setting [8]), 11%; in assay [4] (at 50.0 µM), 9.6%. The growth inhibition in assay [5] (setting [7]) is 30%; in assay [5] (setting [8]) it was 20%; in assay [5] (at 50.0 µM), 4.65%; in assay [6] (setting [7]) it was 28%; in assay [6] (setting [8]), 22%; in assay [6] (at 50.0 µM) it was 7.5%.

In the case of `O=C(O)C1C(C(=O)O)C2C(=O)C=CC1N2Cc1ccccc1` (stereo not drawn), the growth inhibition in assay [1] (setting [7]) is 11%; in assay [1] (setting [8]), 46%; in assay [1] (at 50.0 µM), 79.8% (active); in assay [2] (setting [7]), 1%; in assay [2] (setting [8]) it was 61%; in assay [2] (at 50.0 µM), 81.2% (active). Further, the growth inhibition in assay [3] (setting [7]) was 5%; in assay [3] (setting [8]), 65%; in assay [3] (at 50.0 µM) it was 78.5% (active); in assay [4] (setting [7]), -8%; in assay [4] (setting [8]) it was 31%; in assay [4] (at 50.0 µM), 46.3%. Moreover, the growth inhibition in assay [5] (setting [7]) was 21%; in assay [5] (setting [8]), 73% (active); in assay [5] (at 50.0 µM), 91.4% (active); in assay [6] (setting [7]) it was 3%; in assay [6] (setting [8]), 76% (active); in assay [6] (at 50.0 µM), 87.8% (active).

For the molecule `Cc1ccc(C(=O)CC(N)C(=O)O)cc1` (stereo not drawn), the growth inhibition in assay [1] (setting [7]) was -2%; in assay [1] (setting [8]), 0%; in assay [1] (at 50.0 µM), 12.2%; in assay [2] (setting [7]) it was 3%; in assay [2] (setting [8]), -2%; in assay [2] (at 50.0 µM), -3%. Further, the growth inhibition in assay [3] (setting [7]) was -1%; in assay [3] (setting [8]) it was -1%; in assay [3] (at 50.0 µM), -3.05%; in assay [4] (setting [7]) it was 2%; in assay [4] (setting [8]), 1%; in assay [4] (at 50.0 µM) it was 89% (active). The growth inhibition in assay [5] (setting [7]) is 2%; in assay [5] (setting [8]), -2%; in assay [5] (at 50.0 µM), -2.25%; in assay [6] (setting [7]), -1%; in assay [6] (setting [8]) it was 3%; in assay [6] (at 50.0 µM), 8.95%.

For the molecule `CCSSC12CCCN1C(=O)C(C)N(C)C2=O` (stereo not drawn), the growth inhibition was 1% in assay [1] (setting [7]); 79% (active) in assay [1] (setting [8]); 77.6% (active) in assay [1] (at 50.0 µM); 9% in assay [2] (setting [7]); 81% (active) in assay [2] (setting [8]); 16.4% in assay [2] (at 50.0 µM). For the same molecule, the growth inhibition in assay [3] (setting [7]) was 7%; in assay [3] (setting [8]), 49%; in assay [3] (at 50.0 µM) it was 11.6%; in assay [4] (setting [7]) it was 11%; in assay [4] (setting [8]), 58%; in assay [4] (at 50.0 µM) it was -61.4%. Besides, the growth inhibition in assay [5] (setting [7]) is 0%; in assay [5] (setting [8]), 53%; in assay [5] (at 50.0 µM), 19.8%; in assay [6] (setting [7]), 1%; in assay [6] (setting [8]) it was 84% (active); in assay [6] (at 50.0 µM) it was 4.5%.

With `O=C(O)c1ccc2ccccc2c1C(=O)c1cccc2ccccc12`, the growth inhibition was 12% in assay [1] (setting [7]); 12% in assay [1] (setting [8]); 86.8% (active) in assay [1] (at 50.0 µM); 1% in assay [2] (setting [7]); 8% in assay [2] (setting [8]); 83.5% (active) in assay [2] (at 50.0 µM). In addition, the growth inhibition is 0% in assay [3] (setting [7]); 21% in assay [3] (setting [8]); 90.4% (active) in assay [3] (at 50.0 µM); 7% in assay [4] (setting [7]); 9% in assay [4] (setting [8]); 92.1% (active) in assay [4] (at 50.0 µM). Moreover, the growth inhibition in assay [5] (setting [7]) is 0%; in assay [5] (setting [8]), 3%; in assay [5] (at 50.0 µM), 83.2% (active); in assay [6] (setting [7]), -5%; in assay [6] (setting [8]) it was 15%; in assay [6] (at 50.0 µM) it was 92.2% (active).

For `Cc1c[nH]c2c(O)cc3c(c12)[C@H](CCl)CN3C(=O)c1cc2cc(NC(=O)Nc3ccc4[nH]c(C(=O)N5C[C@@H](CCl)c6c5cc(O)c5[nH]cc(C)c65)cc4c3)ccc2[nH]1`, the growth inhibition in assay [1] (setting [7]) is 38%; in assay [1] (setting [8]), 70% (active); in assay [1] (at 50.0 µM), 17.4%; in assay [2] (setting [7]), 30%; in assay [2] (setting [8]) it was 63%; in assay [2] (at 50.0 µM), 33.6%. In addition, the growth inhibition in assay [3] (setting [7]) is 33%; in assay [3] (setting [8]) it was 64%; in assay [3] (at 50.0 µM) it was -12.9%; in assay [4] (setting [7]) it was 14%; in assay [4] (setting [8]), 34%; in assay [4] (at 50.0 µM) it was -3.3%. Besides, the growth inhibition is 34% in assay [5] (setting [7]); 56% in assay [5] (setting [8]); -0.05% in assay [5] (at 50.0 µM); 78% (active) in assay [6] (setting [7]); 86% (active) in assay [6] (setting [8]); 3.2% in assay [6] (at 50.0 µM).
